# The whole screen tested about 1,400 compounds, of which about 210 (15%) were called active. Cut-off read from the data, not from the text of the source: active = inhibition mostly above about 39% (no sharp cut-off); inactive = mostly below about 34%. Not all results are given here.
# Molecular target: Sentrin-specific protease 8 (Homo sapiens) (UniProt Q96LD8)
# Test: human SENP8 protease inhibitors, confirmation, biochemical, Nedd8 protein substrate, single concentration (AID 624319)
# Details: purified SENP8, Nedd8-AMC/pro-Nedd8 cleavage fluorescence, 30 min; at 25 µM; hits give high values
# Sentrin-specific protease 8 (Homo sapiens), sequence (Q96LD8 whole entry, looked up): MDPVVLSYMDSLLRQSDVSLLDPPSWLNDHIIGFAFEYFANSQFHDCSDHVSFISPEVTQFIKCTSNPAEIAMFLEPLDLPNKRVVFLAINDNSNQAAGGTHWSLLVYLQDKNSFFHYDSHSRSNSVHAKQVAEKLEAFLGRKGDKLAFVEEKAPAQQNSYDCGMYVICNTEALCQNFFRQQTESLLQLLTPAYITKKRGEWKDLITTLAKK
row,Compound,inhibition
1,O=[N+]([O-])c1ccc(N2CCSCC2)cc1O,22.9% (inactive)
2,O=C1Nc2ccc([N+](=O)[O-])cc2C1=Nc1cccc(CO)c1,76.8% (active)
3,COc1ccc(C(=O)c2c3ccc([N+](=O)[O-])cc3[n+]([O-])n2CCCN)cc1,70.5% (active)
4,CCCCCCCCCCCCCCCC(=O)OC/C=C(C)/C=C/C=C(C)/C=C/C1=C(C)CCCC1(C)C,4.1% (inactive)
5,Cc1ccccc1NCC(=O)N/N=C\c1ccc([N+](=O)[O-])s1,31.1% (inactive)
6,CC1CCN(c2ccc([N+](=O)[O-])c(SCCO)c2)CC1,19.1% (inactive)
7,CCN1CCC2(CC1)N=C(c1ccc(F)cc1)C(=S)N2C(=O)c1ccc(C)cc1,54.5% (active)
8,CCN=C1SC(CC(=O)Nc2ccc(C)cc2)C(=O)N1CC (stereo not drawn),12.9% (inactive)
9,Cc1ccc(C(=O)N/C(=C/c2ccc(-c3cccc([N+](=O)[O-])c3)o2)C(=O)NCCCN(C)C)cc1,17.4% (inactive)
10,O=P(O)(CP(=O)(c1ccccc1)c1ccccc1)c1ccccc1O,13.6% (inactive)
11,Cc1cc(C)c(/C=C2\C(=O)Nc3ccccc32)[nH]1,11.5% (inactive)
12,Nc1ccc2nc3c(=O)[nH]c(=S)[nH]c3nc2c1,26.8% (inactive)
13,CC(C)[C@H](NC(=O)N1CC(=O)Nc2ccccc21)C(=O)N[C@@H](Cc1c[nH]c2ccccc12)C(=O)O,15% (inactive)
14,Oc1ccc(N=Cc2sc3ccccc3c2Cl)cc1,11.3% (inactive)
15,O=[N+]([O-])c1ccccc1NCc1ccccc1Cl,20.6% (inactive)
16,CCCC1CCC(=NNC(=S)NCCc2ccccc2)CC1 (stereo not drawn),5.71% (inactive)
17,COC(=O)Cn1c2ccc(C)cc2c2nc(C)sc21,14.2% (inactive)
18,Cc1sc2ccccc2c1CNC[C@H]1O[C@@H](n2ccc(=O)[nH]c2=O)[C@H](O)[C@@H]1O,8.62% (inactive)
19,O=C(c1ccccc1)N1CCN(c2ccc([N+](=O)[O-])c(NCc3ccco3)c2)CC1,14.3% (inactive)
20,CC(=O)N1CCN(S(=O)(=O)c2cccc(C(=O)NC3CCC(C)CC3)c2)CC1 (stereo not drawn),3.29% (inactive)
21,O=c1[nH]c2ccccc2s1,1.69% (inactive)
22,O=C(COC(=O)c1ccc([N+](=O)[O-])o1)NC12CC3CC(CC(C3)C1)C2,81.4% (active)
23,O=C(c1cccc(F)c1)N1CCN(c2ccc([N+](=O)[O-])c3cccnc23)CC1,16.9% (inactive)
24,O=C(NCCCN1CCN(c2ccc(F)cc2)CC1)Nc1ccc([N+](=O)[O-])cc1,31.9% (inactive)
25,CCOc1ccc(C(c2c(C)[nH][nH]c2=O)c2c(C)[nH][nH]c2=O)cc1OCC,2.47% (inactive)
26,CCOC(=O)c1ccc(N2C(=O)CC(N(C)Cc3ccccc3)C2=O)cc1 (stereo not drawn),18.6% (inactive)

row,Compound,inhibition
1,COc1ccc(Br)cc1/C=N/Nc1ccc(S(=O)(=O)Nc2ccccc2C(=O)O)cc1[N+](=O)[O-],21.5% (inactive)
2,CN1C(=O)/C(=C/C=C2\SCCN2C)OC1=S,29.4% (inactive)
3,CC(C)Cc1nnc(NC(=O)CCC(=O)Nc2ccc3cn[nH]c3c2)s1,2.31% (inactive)
4,CCOC(=O)C1CCCN(C(=O)c2ccc(C)c(F)c2)CC1 (stereo not drawn),10.1% (inactive)
5,CC1(C)C2CCC1(C)C(OC(=O)c1ccc(O)cc1)C2 (stereo not drawn),18.1% (inactive)
6,O=C(Cc1ccccc1)NC(=S)Nc1ccc(N2CCCCC2)cc1,11.4% (inactive)
7,CCOC(=O)CNC(=O)N1c2ccccc2Sc2ccccc21,16.6% (inactive)
8,CCc1ccccc1NC(=O)[C@@H]1CCC(=O)N1C1OC(=O)c2c1ccc(OC)c2OC (stereo partly drawn),13.7% (inactive)
9,CCc1cccc(C)c1NC(=O)COC(=O)CC1CCCC1,29.1% (inactive)
10,COc1ccc(-c2[nH][nH]c(=O)c2NC(=O)c2ccc([N+](=O)[O-])cc2)cc1,34.5% (inactive)
11,CCN(CC)C(=O)CCC(=O)Nc1ccc(C(=O)OC)cc1,8% (inactive)
12,O=C(COc1ccccc1)N1CCc2ccccc2C1,44.4% (active)
13,CCc1ccc(-c2nnn(Cc3nn[nH]n3)n2)cc1,10.7% (inactive)
14,CN1CCc2ccccc2C1Cc1ccccc1NC(=O)c1sc2ccccc2c1Cl (stereo not drawn),0.2% (inactive)
15,COC(=O)CCCC1=CC2=CC(=O)C(C)(OC(=O)c3cccs3)C(=O)C2=CN1CC(C)C (stereo not drawn),52.7% (active)
16,CC(C)CC(=O)N=C1SC2CS(=O)(=O)CC2N1CCc1ccccc1 (stereo not drawn),-0.28% (inactive)
17,COC(=O)C1=C(C(=O)c2ccc(C)cc2)C(c2ccccc2)n2nnnc2N1 (stereo not drawn),18.1% (inactive)
18,CCOCCCn1c(NN)nc2ccccc2c1=O,0.12% (inactive)
19,Cc1ccc(C(=O)c2ccc(N3CCN(C)CC3)c([N+](=O)[O-])c2)cc1,14.5% (inactive)
20,COc1cccc(N(CC(=O)NCCSc2ccccn2)S(C)(=O)=O)c1,3.26% (inactive)
21,Cc1[nH][nH]c(=O)c1C(c1ccc(-c2ccc(Cl)cc2)o1)c1c(C)[nH][nH]c1=O,49.8% (active)
22,O=[N+]([O-])c1ccc(C=Nc2ccc(Cl)cc2Cl)s1,14.4% (inactive)
23,CCOc1cc(NC(=O)c2ccccc2C(=O)O)c(OCC)cc1NC(=O)c1ccccc1F,-3.99% (inactive)
24,CCC(C)[C@H](NC(=O)N1c2ccccc2NC(=O)[C@@H]1C(C)C)C(=O)N[C@@H](Cc1ccccc1)C(=O)O (stereo partly drawn),7.29% (inactive)
25,CCOc1ccc(NCCC(=O)c2ccc3c(c2)OCO3)cc1,23.6% (inactive)
26,Cc1nc(SCC(=O)c2ccccc2)c([N+](=O)[O-])[nH]1,10.2% (inactive)

row,Compound,inhibition
1,COc1ccc(S(=O)(=O)Nc2ccc3cn[nH]c3c2)cc1[N+](=O)[O-],14.1% (inactive)
2,Cc1cc([N+](=O)[O-])c(NC2CCCCC2)c([N+](=O)[O-])c1,11% (inactive)
3,COc1cc(C(=S)N2CCOCC2)cc(OC)c1OC(=O)c1cc([N+](=O)[O-])cc([N+](=O)[O-])c1,26.8% (inactive)
4,CCc1ccccc1NC1c2ccccc2C(=O)N1c1cccnc1 (stereo not drawn),12.2% (inactive)
5,Cc1cc(C)nc(N/N=C/c2ccc([N+](=O)[O-])o2)n1,22.3% (inactive)
6,O=c1[nH]n2c(=O)c3c([nH]c2c1N=Nc1ccccc1)CCC3,25.4% (inactive)
7,CCCCNCCS(=O)(=O)NCc1ccccc1,26.8% (inactive)
8,CN(c1ccc(C(=O)N2CCc3ccccc3C2)cc1)S(C)(=O)=O,42.8% (active)
9,O=C1CC(c2ccccc2)=NN1c1ccc([N+](=O)[O-])cc1,46.5% (active)
10,COc1ccc(-c2nnco2)cc1OC,14.3% (inactive)
11,O=C(NC(=S)N1CCCCC1c1cccnc1)c1ccccc1 (stereo not drawn),8.53% (inactive)
12,Cc1cccc(OCC(=O)NC(=S)Nc2ccccc2N2CCOCC2)c1,13% (inactive)
13,CCOC(=O)/C(=N\Nc1ccccc1[N+](=O)[O-])c1csc(Nc2ccccc2)n1,15% (inactive)
14,CC1(C)Cc2cccc(OCC(=O)Nc3nccs3)c2O1,2.41% (inactive)
15,O=C(Nc1ccc(C(=O)O)c(O)c1)c1ccccc1,0.26% (inactive)
16,Cc1ccc(C(=O)N/N=C\c2cc(Br)c(Br)o2)cn1,6.43% (inactive)
17,Cn1c2ccc(F)cc2c2nnc(NN)nc21,-8.09% (inactive)
18,Nn1cnnc1N/N=C/c1cc([N+](=O)[O-])c(Cl)cc1Cl,16.6% (inactive)
19,NN=C(NN=Cc1ccccc1)c1ccccc1,43.8% (active)
20,O=C(Nc1cc2c3c(c1)C1CCCC1CN3CC1CCCC21)c1ccc([N+](=O)[O-])cc1 (stereo not drawn),24.6% (inactive)
21,Cc1ccc(NS(=O)(=O)c2ccc(N/N=C/c3ccccc3OCC(=O)O)c([N+](=O)[O-])c2)c(C)c1,29.4% (inactive)
22,O=C(OCC(=O)N1CCN(c2ccccc2)CC1)c1ccc([N+](=O)[O-])s1,57% (active)
23,CN1CCN(S(=O)(=O)c2ccc(N3CCN(c4ccccc4O)CC3)c([N+](=O)[O-])c2)CC1,29.3% (inactive)
24,CCOC(=O)C(CC)Sc1ncnc2c1nnn2-c1ccc(F)cc1 (stereo not drawn),14.5% (inactive)
25,c1coc(-c2nc3nc4ccccc4n3nc2-c2ccco2)c1,20.6% (inactive)
26,CC/C(=N/Nc1ccccc1)c1cnnc(SC)n1,16.1% (inactive)

# Source: PubChem BioAssay AID624319 (Sanford-Burnham Center for Chemical Genomics, 2012)
